Consider 15 compounds from PubChem BioAssay (NCI).

The structures appear in SMILES notation. The panel holds about 83,000 compounds, 20% with a hit somewhere; the sample as a whole holds those more often.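 Plates (96-well) were seeded with cells, treated with compound at one concentration, and incubated for 48 hours before percent growth was determined.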 Values without a mark were called inactive. Calls of active or inactive are those of the source. Rule for the calls: active = growth percent below 10; inactive = the rest.

Common to all, as to assay: NCI-60 one-dose screen, 48 h (100 = growth as untreated, 0 = no growth, -100 = all killed)
Holding throughout (conditions): 10 µM unless noted

The subject of test [1] is T-47D breast.
Test [2] concerns BT-549 breast.
The subject of test [3] is MDA-MB-435 melanoma.
In test [4] the test system is SW-620 colon.
Test [5] relates to MCF7 breast.
Test [6] has as its system HCT-116 colon.
Test [7] relates to HCC-2998 colon.
Test [8] relates to KM12 colon.

In the case of `CC1=CN2C(=O)C3C4=C(CCCC4)SC3N=C2CN1c1c(C)cccc1C` (stereo not given), the growth in test [1] was 81.1%; in test [2], 108%; in test [3], 94.4%; in test [4], 88.9%; in test [5], 112%; in test [6], 55%. Also, the results for the growth in test [7] and in test [8] were 97.3% and 97.4%, respectively.

As to `CC(C)CC(NC(=O)CN(Cc1ccccc1)S(C)(=O)=O)C(=O)O` (stereo not given), the growth in test [1] was 82%; in test [2], 118%; in test [3], 94.2%; in test [4], 108%; in test [5], 90.5%; in test [6] it was 100%. Also, the growth in test [7] is 95%; in test [8] it was 98.6%.

Consider `COC(=O)[C@H](CSC)N(C)C(=O)[C@@H]1CSSC[C@@H](NC(=O)c2nc3ccccc3cc2O)C(=O)NCC(=O)N1C`, for which the growth is 33.8% in test [1]; 111% in test [2]; 70% in test [3]; 74.2% in test [4]; 79.4% in test [5]; 71.7% in test [6]. The growth in test [7] was 98.8%; in test [8], 50.6%.

As for `O=c1cc(-c2ccc(Cl)cc2)[nH]c2ccccc12`, the growth was 87.2% in test [1]; 101% in test [2]; 5.74% (active) in test [3]; 56.9% in test [4]; 49.9% in test [5]; 73.2% in test [6]. Besides, the growth in test [7] was 76.7%; in test [8] it was 43.7%.

With `CC1=NOC(=O)/C1=C\c1ccc(O)cc1`, the growth in test [1] was 104%; in test [2] it was 107%; in test [3], 102%; in test [4], 102%; in test [5], 94.6%; in test [6], 103%. For the same compound, the growth was 109% in test [7] and 101% in test [8].

Consider `NC(=S)Nc1cccc(O)c1`, for which the growth is 106% in test [1]; 78.8% in test [2]; 98.6% in test [3]; 99.8% in test [4]; 98.8% in test [5]; 91.6% in test [6]. For the same compound, the growth in test [7] is 96.7%; in test [8], 106%.

Turning to `Oc1c(CN2CCCC2)cc(COCc2ccc(Br)cc2)c2cccnc12`, the growth is -7.63% (active) in test [1]; 14.9% in test [2]; 24.1% in test [3]; 5.64% (active) in test [4]; 11.7% in test [5]; 1.8% (active) in test [6]. The growth in test [7] was 21.5%; in test [8], 20.6%.

On to `Cc1cc(C)c2c(-c3nnc(N)s3)cc(=O)oc2c1`, for which the growth in test [1] was 99.6%; in test [2], 98.8%; in test [3] it was 94.3%; in test [4], 98.2%; in test [5], 92.2%; in test [6], 102%. In addition, the growth in test [7] is 108%; in test [8], 98.8%.

As for `O=C(O)c1ccc2c(c1Cl)C(=O)c1ccccc1C2=O`, the growth in test [1] was 101%; in test [2], 116%; in test [3], 78.3%; in test [4], 107%; in test [5], 94%; in test [6], 93.2%. Moreover, the growth is 104% in test [7] and 107% in test [8].

Regarding `CC/C=C/C/C=C/C/C=C/C/C=C/C/C=C/C/C=C/CCC(=O)Nc1ccn([C@@H]2O[C@H](CO)[C@@H](O)C2(F)F)c(=O)n1`, the growth in test [1] is 28.9%; in test [2], 29.8%; in test [3], 36.9%; in test [4] it was 30.8%; in test [5], 14.3%; in test [6], 12.1%. Also, the values for the growth in test [7] and in test [8] were 55.1% and 43.5%, respectively.

Consider `NC1=NCc2nc3ccccc3c(=O)n2C1`, for which the growth is 113% in test [1]; 113% in test [2]; 100% in test [3]; 103% in test [4]; 105% in test [5]; 101% in test [6]. The growth in test [7] was 88.8%; in test [8], 100%.

`COc1cc2c(cc1-c1c(C)noc1C)ncc1nc(C3CCC(F)(F)CC3)n(C3CCC(OC(F)F)CC3)c12` (stereo not given): the growth in test [1] was 22.5%; in test [2], 79.2%; in test [3], 55.2%; in test [4], 75.1%; in test [5], 26.2%; in test [6], 53.9%. Moreover, the growth in test [7] is 52.1%; in test [8], 51.4%.

With `O=C(/C=C/c1cccc(O)c1)c1cccc(-n2cc(-c3ccc4ccccc4c3)[nH]c2=O)c1`, the growth is -22.5% (active) in test [1]; -29.8% (active) in test [2]; -15.6% (active) in test [3]; -55.1% (active) in test [4]; -32.2% (active) in test [5]; -100% (active) in test [6]. Besides, the values for the growth in test [7] and in test [8] were 44.3% and -72% (active), respectively.

Take `Cc1ccc(/C=C/c2c(C(=O)/C=C/c3ccc(C(F)(F)F)cc3)c(C)nc3ccccc23)cc1`: the growth is -13.1% (active) in test [1]; -30.6% (active) in test [2]; -87.9% (active) in test [3]; -43.2% (active) in test [4]; -14.4% (active) in test [5]; -56.8% (active) in test [6]. Moreover, the growth in test [7] is -74.3% (active); in test [8], -70% (active).

Take `COc1cccc(C(=O)NCCNc2cc(-c3cn(-c4ccccc4)nc3-c3cccc(OC)c3)ccn2)c1`: the growth in test [1] was 22.1%; in test [2] it was 40.8%; in test [3] it was 64.3%; in test [4], 71.1%; in test [5], 56.7%; in test [6] it was 40.9%. For the same compound, the growth was 63.9% in test [7] and 41.5% in test [8].
